A selection: hits, their analogues and other compounds. The true share with any hit is near 11%.
RORgamma inh: ROR gamma (mouse) transcription inhibition; Drosophila S2 Gal4-RORgamma UAS-luciferase reporter, 20 h; Potency, µM (top dose mostly 53.6 µM), hits mostly inhibitors; actives 5.4% (n = 310,000); further: nearly all actives have a fitted effect of over 60% in size
Target sequence (P51450 whole entry, looked up, the tested form may be a part): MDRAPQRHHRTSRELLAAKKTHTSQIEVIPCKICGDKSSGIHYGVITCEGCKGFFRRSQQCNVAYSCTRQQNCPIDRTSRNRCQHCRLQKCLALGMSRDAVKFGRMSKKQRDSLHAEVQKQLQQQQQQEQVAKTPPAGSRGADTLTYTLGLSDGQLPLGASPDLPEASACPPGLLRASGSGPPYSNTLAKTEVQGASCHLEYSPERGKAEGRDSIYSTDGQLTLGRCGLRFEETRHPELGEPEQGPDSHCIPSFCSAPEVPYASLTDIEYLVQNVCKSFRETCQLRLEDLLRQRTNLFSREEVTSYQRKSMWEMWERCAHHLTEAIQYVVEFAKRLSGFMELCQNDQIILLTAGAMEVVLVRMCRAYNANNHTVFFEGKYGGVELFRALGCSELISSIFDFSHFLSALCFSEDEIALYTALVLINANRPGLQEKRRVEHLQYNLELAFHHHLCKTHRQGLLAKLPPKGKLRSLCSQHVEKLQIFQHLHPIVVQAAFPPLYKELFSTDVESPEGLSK
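Stable Schneider cell line, Gal4 DNA-binding domain fused to ROR gamma, UAS-luciferase. Cmpd 1 hr RT → CuSO4 700 uM final → 20 hr RT → luciferase reagent 10 min → luminescence.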
MCF10A rerep: DNA re-replication induction in MCF 10a cells. AID 624296. MCF 10A DNA re-replication, Hoechst nuclear intensity, 48 h. actives 2.9% (n = 350,000). Potency, µM (titrated, usually from 46.1 µM), usual class: activators; further: nearly all actives have a fitted effect of over 50% in size
VP16 counter: inhibits Gal4-VP16 luciferase reporter, ROR gamma counter-screen. AID 2546. actives 3.5% (n = 310,000). Drosophila S2 Gal4-VP16 UAS-luciferase, luminescence, 20 h. Potency, µM (series often up to 53.6 µM), most hits filed as inhibitors;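 further: Gal4-VP16 expression switched on by copper sulfate through the metallothionein promoter; nearly all actives have a fitted effect of over 50% in size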
SW480 rereplic: DNA re-replication induction in SW480 cells; SW480 DNA re-replication, Hoechst DNA content imaging, 48 h; Potency, µM (titrated, usually from 46.1 µM), most hits filed as activators; actives 1.8% (n = 340,000); AID 624297; further: nearly all actives have a fitted effect of over 55% in size
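Treated cells incubate 48 hr (37 C, 5% CO2), are stained 40 min with Hoechst, and nuclear fluorescence is enumerated; a rise in nuclei with high DNA signal marks re-replication.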
IL-1B inflam inh: inhibitors of inflammasome signaling (IL-1 beta secretion) | THP-1 LPS/ATP IL-1B secretion, AlphaLISA, 16 h; stronger effect = lower value | activity change, % at 57.5 µM | actives 4.7% (n = 360,000) | AID 743279; in the data active means activity change below about -50%; inconclusive means mostly about -30% to -49%
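Secreted IL-1B measured by AlphaLISA bead assay after 16 h compound exposure of THP-1 cells; compounds (final up to 57.5 uM) added 1 h before LPS (250 ng/mL) and ATP (1.25 mM) stimulation; lower signal means less secretion.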
Each line names hits and unclear results; the compound was inactive in the other large screens. Unless noted, the call rests on the fitted dose curve; in most records, active means well fitted curve in the direction sought with a large enough effect; inconclusive means small, poorly fitted or top-dose-only effect, or another doubt; inactive means no such curve, though single readings can be large; an effect the other way counts as inactive or inconclusive.

CCOC(=O)Cc1[nH]nc2c1C(c1ccsc1)C(C#N)=C(N)O2 (configuration not stated)	IL-1B inflam inh -65
Cc1nn2c(NCc3ccccn3)cc(C(C)C)nc2c1-c1ccccc1	RORgamma inh 0.089µM, MCF10A rerep inconclusive, VP16 counter 0.63µM, SW480 rereplic inconclusive
O=C1C=C(C2CCCCC2)C(=O)c2ccccc21	MCF10A rerep inconclusive, SW480 rereplic inconclusive (no result: RORgamma inh, VP16 counter)
C=CCOc1ccc2cccc(/C=N/NC(=O)c3cc4cc([N+](=O)[O-])ccc4s3)c2c1	MCF10A rerep inconclusive, SW480 rereplic 21µM
Cc1csc(NC(=O)c2ccc(Br)s2)n1	RORgamma inh 10µM, VP16 counter inconclusive, SW480 rereplic inconclusive
COC(=O)NNC(=O)c1ccc(Cl)cc1Cl	MCF10A rerep inconclusive
CS(=O)(=O)N1CCC(C(=O)Nc2cccc(Br)c2)CC1	SW480 rereplic inconclusive
Cc1cccc(C)c1NC(=O)NC1CC2CCC(C1)N2Cc1cccs1 (configuration not stated)	none
O=C(CC(Nc1ccc(Cl)cc1Cl)C(=O)O)c1ccccc1 (configuration not stated)	RORgamma inh 13µM, MCF10A rerep inconclusive, VP16 counter inconclusive
CC[C@@H]1Cc2[nH]c(=O)[nH]c(=O)c2[C@H](c2ccc(Cl)cc2)O1	none (no result: RORgamma inh, MCF10A rerep, VP16 counter, SW480 rereplic)
O=C(Nc1ccc(F)cc1)Nc1cc(OCC(F)(F)F)cc(OCC(F)(F)F)c1	RORgamma inh inconclusive, MCF10A rerep inconclusive, VP16 counter 6.3µM, SW480 rereplic inconclusive, IL-1B inflam inh -61
Cc1nc2ccc(S(=O)(=O)Nc3cccc(-c4nc5cccnc5s4)c3C)cc2s1	VP16 counter inconclusive
CC(C)n1cc(NC(=O)c2cc(-c3ccccc3)on2)cn1	MCF10A rerep 3.7µM, SW480 rereplic 5.2µM
CC(C)(C)N(Cc1ccccc1)C(=O)COC(=O)c1ccccc1SCC(=O)N1CCCC1	IL-1B inflam inh -52 (no result: RORgamma inh, VP16 counter)
O=C(Cc1cccc2c(=O)cc(-c3ccccc3)oc12)OCCN1CCOCC1	none (no result: RORgamma inh, MCF10A rerep, VP16 counter, SW480 rereplic)
Fc1ccc(N2CN(Cc3cccnc3)CNC2=S)cc1	none (no result: IL-1B inflam inh)
CCc1cc2c(COC(=O)c3cc(S(=O)(=O)N4CCOCC4)ccc3F)cc(=O)oc2cc1O	MCF10A rerep inconclusive, IL-1B inflam inh -77.3 (no result: RORgamma inh, VP16 counter)
CCN(CC)S(=O)(=O)c1ccc(Cl)c(OC)c1	none
COc1ccc(OC)c(N(CCN2C(=O)c3ccccc3C2=O)C(=O)CCl)c1	IL-1B inflam inh -104 (no result: RORgamma inh, MCF10A rerep, VP16 counter, SW480 rereplic)
Cc1ccc2nc(Cl)c(/C=N/Nc3ccc(C(=O)O)cc3)cc2c1	RORgamma inh 3.2µM, MCF10A rerep 16µM, VP16 counter 7.1µM, SW480 rereplic inconclusive
CCc1ccc(C2CC(c3ccccc3)n3ncnc3N2)cc1 (configuration not stated)	RORgamma inh 17.8µM
COc1ccc(-n2c(-c3ccc(Br)cc3)c[n+]3c2CCc2ccccc2-3)cc1	MCF10A rerep 18µM, VP16 counter 6.3µM, IL-1B inflam inh -59
O=C(Nc1nc2ccccc2[nH]1)c1ccc([N+](=O)[O-])cc1	RORgamma inh 3.2µM, VP16 counter inconclusive
COc1ccc(CC2(CO)CCN(Cc3cnn(-c4ccccc4OC)c3)CC2)cc1	none
O=C(c1cc(C2CCCCN2S(=O)(=O)Cc2ccccc2)on1)N1CCOCC1 (configuration not stated)	none (no result: RORgamma inh, MCF10A rerep, VP16 counter, SW480 rereplic)
CCCCOc1ncnc2c1[nH]c1ccccc12	RORgamma inh inconclusive, VP16 counter 10µM
CCCCN(C)C(=O)c1sc(=O)n(Cc2ccc(Cl)c(Cl)c2)c1C	none (no result: RORgamma inh, MCF10A rerep, VP16 counter, SW480 rereplic)
Cc1ccccc1S(=O)(=O)NC1OC(=O)C(Cl)=C1Cl (configuration not stated)	MCF10A rerep inconclusive, SW480 rereplic inconclusive, IL-1B inflam inh -107
CCn1c(=N)c(C(=O)OC)cc2c(=O)n3ccccc3nc21	none (no result: MCF10A rerep, SW480 rereplic, IL-1B inflam inh)
COCCNC(=O)Cn1cnc([N+](=O)[O-])n1	RORgamma inh inconclusive
CC(=O)N[C@H]1CSSC[C@@H](C(=O)N2CCC[C@H]2C(=O)N2CCC[C@H]2C(=O)N[C@@H](CCCCN)C(=O)N[C@@H](CC(=O)O)C(N)=O)NC(=O)CNC(=O)[C@H](Cc2c[nH]c3ccccc23)NC(=O)[C@H](CCCNC(=N)N)NC(=O)[C@@H](Cc2ccc3ccccc3c2)NC(=O)[C@H](Cc2cnc[nH]2)NC(=O)[C@H](CCC(=O)O)NC1=O	none (no result: MCF10A rerep, SW480 rereplic, IL-1B inflam inh)
Cc1cc(C)cc(N2C(=O)C=CC2=O)c1	MCF10A rerep 6.5µM, SW480 rereplic 16µM, IL-1B inflam inh -103 (no result: RORgamma inh, VP16 counter)
COc1ccc(/C=C(\C#N)c2nc3ccc(C)cc3[nH]2)cc1Oc1ccc(C(F)(F)F)cc1[N+](=O)[O-]	MCF10A rerep 23.1µM, SW480 rereplic inconclusive
COC(=O)c1ccc(NC(=S)NCCc2ccccc2)cc1	RORgamma inh inconclusive
CN(C)c1ccc(NC(=O)c2cccc(C(=O)Nc3ccc(N(C)C)cc3)n2)cc1	VP16 counter inconclusive, SW480 rereplic inconclusive, IL-1B inflam inh -56
CCOc1ccccc1NC(=O)c1ccc2c(O)c(S(=O)(=O)c3ccccc3)c(=O)[nH]c2c1	none (no result: RORgamma inh, MCF10A rerep, VP16 counter, SW480 rereplic)
CCOC(=O)C(C(=O)c1ccccc1)[C@H](CCc1ccccc1)NC(=O)OC (some centres not stated)	none (no result: MCF10A rerep, SW480 rereplic, IL-1B inflam inh)
CCCCN(C(=O)COC(=O)C1(c2ccccc2)CC1)c1c(N)n(CCC)c(=O)[nH]c1=O	none (no result: RORgamma inh, MCF10A rerep, VP16 counter, SW480 rereplic)
COc1ccc(CCNC(=O)Cc2ccc([N+](=O)[O-])cc2)cc1OC	RORgamma inh inconclusive
CN1CCN(C(=S)SCC(=O)Nc2nc(-c3ccccc3)c(-c3ccccc3)o2)CC1	RORgamma inh inconclusive, MCF10A rerep 12µM, VP16 counter inconclusive, IL-1B inflam inh inconclusive
C=C1C(N)CC2CC1C2(C)C (configuration not stated)	none (no result: MCF10A rerep, SW480 rereplic, IL-1B inflam inh)
COC(=O)[C@@]12C[C@@H](CC(=O)N3CCOCC3)C(=O)N(Cc3ccccc3)C1=CCC(C)(C)C2	none (no result: RORgamma inh, MCF10A rerep, VP16 counter, SW480 rereplic)
CC(CN)(NS(=O)(=O)c1ccccc1)c1ccccc1 (configuration not stated)	RORgamma inh inconclusive
O=C1[C@H]2[C@H]3[C@H](O)[C@H](O)C/C(=N/OC[C@@H](O)COCc4ccco4)[C@H]3CC[C@@H]2C(=O)N1C1CCCCC1	none (no result: MCF10A rerep, SW480 rereplic, IL-1B inflam inh)
CCCCOc1ncnc2c1[nH]c1ccc(OCC)cc12	none
CCOc1cccc(C(=O)NC(=S)Nc2ccccc2)c1	RORgamma inh 4.47µM, VP16 counter inconclusive
N#CC(C#N)=c1ccc2c(c1)N1C3=C(CCCC3)CC3CCCCC31N=2 (configuration not stated)	IL-1B inflam inh -116.7
CCN(CC)c1ccc(N=Cc2ccc([N+](=O)[O-])o2)cc1	RORgamma inh inconclusive, MCF10A rerep 23µM, VP16 counter 22µM, SW480 rereplic 2.3µM, IL-1B inflam inh -67

Source: PubChem (National Center for Advancing Translational Sciences (NCATS))
